From publication PMC13423814

Experiments:
[1] = molecular target: 26S proteasome non-ATPase regulatory subunit 5 (UniProt Q16401)
Histone H2B type 1-L = Histone H2B type 1-L (UniProt Q99880)
[2] = molecular target: Large ribosomal subunit protein eL28 (UniProt P46779)
Twinfilin-1 = Twinfilin-1 (UniProt Q12792)
[3] = molecular target: Heterochromatin protein 1-binding protein 3 (UniProt Q5SSJ5)

26S proteasome regulatory subunit 4, P62191, sequence (P62191 whole entry): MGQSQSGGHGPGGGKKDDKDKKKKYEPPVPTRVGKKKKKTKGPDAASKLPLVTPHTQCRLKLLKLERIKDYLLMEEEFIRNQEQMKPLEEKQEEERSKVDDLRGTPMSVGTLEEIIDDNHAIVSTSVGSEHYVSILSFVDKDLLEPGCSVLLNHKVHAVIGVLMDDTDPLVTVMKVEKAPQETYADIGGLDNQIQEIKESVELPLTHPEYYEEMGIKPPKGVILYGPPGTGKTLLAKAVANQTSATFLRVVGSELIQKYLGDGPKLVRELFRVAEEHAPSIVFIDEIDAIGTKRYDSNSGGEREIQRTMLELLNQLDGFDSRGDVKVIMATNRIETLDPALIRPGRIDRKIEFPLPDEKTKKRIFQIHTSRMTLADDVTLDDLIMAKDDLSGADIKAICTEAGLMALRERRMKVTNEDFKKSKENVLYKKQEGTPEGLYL
Histone H2A.V, Q71UI9, sequence (Q71UI9 whole entry): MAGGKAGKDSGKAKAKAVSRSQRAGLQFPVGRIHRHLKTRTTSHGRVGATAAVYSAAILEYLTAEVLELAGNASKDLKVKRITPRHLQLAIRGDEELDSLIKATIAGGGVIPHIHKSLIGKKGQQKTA
26S proteasome non-ATPase regulatory subunit 5, sequence (Q16401 whole entry): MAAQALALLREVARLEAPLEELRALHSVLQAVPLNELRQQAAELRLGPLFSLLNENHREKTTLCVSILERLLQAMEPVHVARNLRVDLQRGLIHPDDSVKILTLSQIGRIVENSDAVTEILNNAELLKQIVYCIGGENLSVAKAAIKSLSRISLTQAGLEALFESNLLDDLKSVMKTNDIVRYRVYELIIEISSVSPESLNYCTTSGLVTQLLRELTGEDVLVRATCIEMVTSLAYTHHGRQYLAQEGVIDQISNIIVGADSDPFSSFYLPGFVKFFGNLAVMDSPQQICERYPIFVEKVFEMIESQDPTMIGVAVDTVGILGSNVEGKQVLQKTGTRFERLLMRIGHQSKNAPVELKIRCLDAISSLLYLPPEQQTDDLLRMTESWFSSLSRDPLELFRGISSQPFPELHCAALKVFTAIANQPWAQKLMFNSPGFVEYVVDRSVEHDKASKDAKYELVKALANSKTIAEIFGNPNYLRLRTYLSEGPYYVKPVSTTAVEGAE

## 26S proteasome regulatory subunit 4, P62191
[1]
  listed as a hit: yes

## Histone H2A.V, Q71UI9
Histone H2B type 1-L
  listed as a hit: yes

## Calmodulin-3, P0DP25
[2]
  listed as a hit: yes

## Actin, cytoplasmic 1, P60709
Twinfilin-1
  listed as a hit: yes

## Histone H4, P62805
[3]
  listed as a hit: yes
